Source: PubChem (National Center for Advancing Translational Sciences (NCATS))
Compounds with a hit are over-represented: about 9.9% of the library has one in this group of screens.
KB-3-1 tox – qHTS assay for MDR1-selective chemotherapeutics: Primary screen using the parental adenocarcinoma cell KB-3-1; KB-3-1 viability, CellTiter-Glo ATP luminescence, 72 h; Potency, µM (series often up to 46.1 µM), actives largely listed as cytotoxic; 400,000 tested, 1.4% active; further: potency means the concentration at half of the fitted maximal effect; on the % scale 0 is the no-effect control and ±100 the full control effect; nearly all actives have a fitted effect of over 60% in size
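Cytotoxicity measured as CellTiter-Glo luminescence after 72 h at 37 C. Compound titrations were pinned onto drug-naive KB-3-1 parental adenocarcinoma cells grown in DMEM with 10% FBS, and normalized data fitted to concentration-response curves.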
IL1B secr inh – qHTS for Inhibitors of Inflammasome Signaling: IL-1-beta AlphaLISA Primary Screen. THP-1 LPS/ATP IL-1B secretion, AlphaLISA, 16 h; stronger effect = lower value. 360,000 tested, 4.7% active. activity change, % at 57.5 µM. AID 743279, 2014; in the data active means activity change below about -50%; inconclusive means mostly about -30% to -49%; further: on the % scale 0 is the no-effect control and ±100 the full control effect
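THP-1 cells pretreated 1 hr with compounds (up to 57.5 uM final), then stimulated with LPS (250 ng/mL final) plus ATP (1.25 mM final); secreted IL-1B measured by AlphaLISA after 16 hr, decreased signal indicating inhibition.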
KB-V1 MDR tox – qHTS assay for MDR1-selective chemotherapeutics: Primary screen using the drug-selected MDR subline cells KB-V1 | KB-V1 MDR cells viability, CellTiter-Glo, 72 h | Potency, µM (titrated, usually from 46.1 µM), usual class: cytotoxic | 400,000 tested, 3.4% active; further: potency means the concentration at half of the fitted maximal effect; on the % scale 0 is the no-effect control and ±100 the full control effect; nearly all actives have a fitted effect of over 60% in size
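KB-V1 cells (P-gp-expressing MDR subline of KB-3-1) in phenol-red-free DMEM with 10% FBS were exposed to library compounds over a concentration series for 72 h at 37 degrees C. Viability read by CellTiter-Glo luminescence; concentration-effect curves fitted after normalization.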
MCF10A rerep – A quantitative high throughput screen for small molecules that induce DNA re-replication in MCF 10a normal breast cells. MCF 10A DNA re-replication, Hoechst nuclear intensity, 48 h. Potency, µM (series often up to 46.1 µM), for the others: at the highest dose activity, positive = re-replication, hits mostly activators. 350,000 tested, 2.9% active. AID 624296, 2012; further: potency means the concentration at half of the fitted maximal effect; % of control where 0% means no effect; nearly all actives have a fitted effect of over 50% in size
SW480 rerep – A quantitative high throughput screen for small molecules that induce DNA re-replication in SW480 colon adenocarcinoma cells. Potency, µM (highest dose often 46.1 µM), for inactives: at the highest dose re-replication activation, actives largely listed as activators. SW480 DNA re-replication, Hoechst DNA content imaging, 48 h. AID 624297, 2012. 340,000 tested, 1.8% active; further: potency means the concentration at half of the fitted maximal effect; % of control where 0% means no effect; nearly all actives have a fitted effect of over 55% in size
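Cells (250 per well) received 23 nL compound or DMSO by pin tool and were kept 48 hr at 37 C, 5% CO2. Nuclei were then stained with Hoechst for 40 min and scanned for DNA content.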
Active calls of the source: *; i = inactive; ? = inconclusive; . = no result given; [ ] = another dose, or the depositor's remark. Unless noted, the call rests on the fitted dose curve; in most records, active means well fitted curve in the direction sought with a large enough effect; inconclusive means small, poorly fitted or top-dose-only effect, or another doubt; inactive means no such curve, though single readings can be large; an effect the other way counts as inactive or inconclusive.

SMILES	KB-3-1 tox	IL1B secr inh	KB-V1 MDR tox	MCF10A rerep	SW480 rerep
C/C(=N\NC(=O)C(C)n1nc(C)c([N+](=O)[O-])c1C)c1ccccc1O (stereo not given)	?	49	2.3µM*	?	4.6µM*
Cc1sc2ncnc(SCC(=O)c3cccs3)c2c1C	?	-6	16µM*	17%	3%
COc1ccc(-n2c(-c3ccccc3)c[n+]3c2CCC3)cc1	4.1µM*	?	i	0%	2%
CCOc1ccccc1NC(=O)CC1Nc2cc(C)c(C)cc2NC1=O (stereo not given)	i	35	?	18µM*	?
COc1ccc(CCN(C)C(=O)CSc2ncnc3sccc23)cc1OC	i	19	?	4%	-5%
CCCCNc1nc2ccccc2n1CC(=O)N1CCc2ccccc2C1	i	-5	10µM*	-2%	0%
CCS(=O)(=O)Nc1ccc(C2=NN(C(=O)c3ccco3)C(c3ccco3)C2)cc1 (stereo not given)	3.7µM*	-4	?	9.2µM*	?
CC1CC(C)CN(C(=O)C(C)N2CCN(S(=O)(=O)c3cccs3)CC2)C1 (stereo not given)	i	2	i	-1%	-3%
O=C1/C(=C\c2cccs2)N=C(c2cccs2)N1Nc1ccccc1	i	-61*	i	4%	?
C/C(Cn1cnc([N+](=O)[O-])n1)=N/NC(=O)COc1c(Cl)cc(Cl)cc1Cl	i	21	?	-7%	-17%
Cc1cc2ncn(CCOc3ccccc3)c2cc1C	i	-9	23µM*	19%	-60%
COc1ccc(CNC(=O)C2CCN(S(=O)(=O)c3c(C)n[nH]c3C)CC2)cc1	i	-13	i	-2%	-1%
O=[N+]([O-])c1ccc(Nc2cccc(F)c2)nc1	i	-24	i	0.73µM*	-2%
CCOc1cc(C(=O)N2CCC(CC3CC(c4ccc(Cl)cc4)=NO3)(C(=O)NCC3CCCCC3)CC2)cc(OCC)c1OCC (stereo not given)	i	?	?	3%	1%
COc1ccc(-c2csc(NC(=S)NC(=O)c3ccco3)n2)cc1Br	?	-7	?	?	21%
COc1cc2c(cc1OC)C(c1ccccc1)N(Cc1ccc(S(=O)(=O)NC(=O)c3ccco3)cc1)CC2 (stereo not given)	i	16	i	.	.
O=C(c1cn(Cc2ccccc2)nc1-c1ccccc1)N1CCN(c2ccccn2)CC1	10µM*	7	?	5%	?
Nc1ccccc1SCC(=O)N1CCc2ccccc21	i	-8	i	1%	-1%
Cc1cccc(C)c1OCCNC(=O)OCc1ccccc1	i	3	i	9%	0%
CCN1CCN(S(=O)(=O)c2ccc(Cl)c(C(=O)Nc3ccccc3N3CCCC3)c2)CC1	i	-25	i	?	6.5µM*
O=C(N/N=C/c1ccco1)c1cccc(N2Cc3ccccc3C2)c1	i	2	i	-4%	-11%
Cc1ccc(NS(=O)(=O)c2cccc(C(=O)N3CCN(c4ncccn4)CC3)c2)cc1	i	37	8.2µM*	?	5%
CN(C)c1ccc(N/C=C/C(=O)C(C)(C)C)cc1	i	-98*	i	?	?
c1ccc(NCc2nc3ccccc3n2CCOc2ccccc2)cc1	i	-11	?	3%	.
COc1ccccc1NS(=O)(=O)c1cc(N2Cc3ccccc3C2=N)ccc1N1CCOCC1	i	-96*	?	0%	9%
SMILES	KB-3-1 tox	IL1B secr inh	KB-V1 MDR tox	MCF10A rerep	SW480 rerep
CCCNCc1cc(OC)c(OCCC)cc1Cl	i	4	i	-181%[0.0737 µM]	-17%
O=C(/C=C/c1ccc([N+](=O)[O-])cc1)OCC(=O)N1CCCCCC1	i	-12	i	7%	9%
CCOC(=O)Cn1nc(NC(=O)COc2ccc(F)cc2)cc1C	i	-11	i	0%	-3%
Cc1cccc(C)c1NC(=O)c1nc(S(=O)(=O)Cc2ccccc2)ncc1Cl	?	-101*	?	?	?
Clc1ncccc1-c1nc2ccccc2s1	i	25	?	-3%	2%
COc1ccc2ncnc(NCC3CCCO3)c2c1-c1ccc2c(c1)OCO2 (stereo not given)	i	.	i	.	.
COc1ccc(C(=O)c2ccccc2C(=O)c2ccccc2)cc1	i	-5	18µM*	12%	1%
Cc1ccc(Cl)cc1NC(=O)C1CCN(C(=O)c2cnn(-c3ccccc3)c2-n2cccc2)CC1	?	.	i	.	.
Cc1ccc(C(=O)Nc2nnc(S(=O)(=O)N3CCC(C)CC3)s2)cc1	i	30	i	-4%	-3%
CC1CCN(S(=O)(=O)c2ccc(NC(=O)CN3CCCCCC3)cc2)CC1	i	-50*	i	?	?
CN(C)c1ccc(/C=C/c2c([N+](=O)[O-])c(=O)n(C)c(=O)n2C)cc1	i	-1	i	-6%	-6%
COc1ccc(NC(=O)c2noc3c2CCCC3)cc1Cl	i	.	i	.	.
COc1ccc(CCN(C)CC(=O)Nc2ccc(F)c(Cl)c2)cc1OC	i	-58*	?	14%	4%
CCOc1ccccc1NC(=O)CCn1c(-c2ccc(OC)cc2)cc(C(C)=O)c1C	i	.	i	.	.
COc1ccc(OC)c(NC(=O)COC(=O)C2CCCCC2)c1	i	19	i	-2%	-1%
CCCCN1C(=O)C(=O)c2cc(Cl)ccc21	?	38	?	23µM*	?
CCC(c1nnnn1Cc1ccc(OC)cc1)N(CCCO)Cc1cc2cc3c(cc2[nH]c1=O)OCO3 (stereo not given)	i	-4	i	-1%	0%
C/C(=C\C(=O)c1ccc(Br)cc1)Nc1ccc(Cl)cc1	i	0	i	9%	2%
CCC(c1nnnn1CCc1ccccc1)N(Cc1ccco1)Cc1cc2cc(C)cc(C)c2[nH]c1=O (stereo not given)	i	-53*	i	?	?
O=C(Nc1cccc(C(F)(F)F)c1)c1csc([C@H]2C[C@H](O)[C@@H](CO)O2)n1	i	2	i	.	.
Cc1[nH]nc2c1C(C(C)c1ccccc1)C(C#N)=C(N)O2 (stereo not given)	i	-86*	i	9%	-2%
Cc1cccc2cc(CN(Cc3nnnn3C3CCCC3)C3CCCCC3)c(=O)[nH]c12	i	-12	23µM*	?	?
COc1cccc(N2CC(C)Cn3c2nc2c3c(=O)[nH]c(=O)n2C)c1 (stereo not given)	i	-11	i	3%	3%
